According to the supplement of paper PMC7411054:

Columns and labels:
Test in all cases: phenotypically active (imaging signature differs from DMSO and reproducible) at any of 0.3-9 uM (binary (1 = active, 0 = inactive)); higher = active
Conditions in all cases: treatment time: 24 h
[1] = system: A549-ACTB-RAB5A
Outline: (§1)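 Phenotypic activity depended on meeting both a deviation and a reproducibility criterion. The fifteen gene-edited A549, HepG2 and WPMY1 reporter lines were treated at 0.3, 1, 3 or 9 µM for 24 h, four wells each, then imaged live with features normalised to solvent control wells. Deviation required ≥3 of 4 wells past the 95th percentile of control Euclidean distances, and reproducibility a median replicate Pearson correlation above the 95th percentile of non-replicates.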

[2] = system: A549-CANX-COX4
Outline: as §1

[3] = system: A549-GM130-SQSTM1
Outline: as §1

[4] = system: A549-TP53BP1-CLTA
Outline: as §1

[5] = system: A549-TUBA1B-RELA
Outline: as §1

[6] = system: HepG2-ACTB-RAB5A
Outline: as §1

[7] = system: HepG2-CANX-COX4
Outline: as §1

[8] = system: HepG2-GM130-SQSTM1
Outline: as §1

[9] = system: HepG2-TP53BP1-CLTA
Outline: as §1

[10] = system: HepG2-TUBA1B-RELA
Outline: as §1

[11] = system: WPMY1-ACTB-RAB5A
Outline: as §1

[12] = system: WPMY1-CANX-COX4
Outline: as §1

[13] = system: WPMY1-GM130-SQSTM1
Outline: as §1

[14] = system: WPMY1-TP53BP1-CLTA
Outline: as §1

[15] = system: WPMY1-TUBA1B-RELA
Outline: as §1

Measured: phenotypically active

CC(=O)[C@H]1CC[C@H]2[C@@H]3C=CC4=CC(=O)CC[C@@]4(C)[C@@H]3CC[C@]12C [dydrogesterone]
inactive: [1] 0 | [2] 0 | [3] 0 | [4] 0 | [5] 0 | [6] 0 | [7] 0 | [8] 0 | [9] 0 | [10] 0 | [11] 0 | [12] 0 | [13] 0 | [14] 0 | [15] 0

CN1C(=O)OC(C)(C)C1=O [trimethadione]
inactive: [1] 0 | [2] 0 | [3] 0 | [4] 0 | [5] 0 | [6] 0 | [7] 0 | [8] 0 | [9] 0 | [10] 0 | [11] 0 | [12] 0 | [13] 0 | [14] 0 | [15] 0

COc1cc(O)c2c(c1C1CCCN1)OC(c1ccc(O)cc1)CC2 (stereo not given) [Vochysine (4 dia/énantio)]
inactive: [1] 0 | [2] 0 | [3] 0 | [4] 0 | [5] 0 | [6] 0 | [7] 0 | [8] 0 | [9] 0 | [10] 0 | [11] 0 | [12] 0 | [13] 0 | [14] 0 | [15] 0

CC(C)c1ccc(NC(=O)Cn2cnc3c2c(=O)n(C)c(=O)n3C)cc1
inactive: [1] 0 | [2] 0 | [3] 0 | [4] 0 | [5] 0 | [6] 0 | [7] 0 | [8] 0 | [9] 0 | [10] 0 | [11] 0 | [12] 0 | [13] 0 | [14] 0 | [15] 0

COC(=O)c1sccc1S(=O)(=O)Nc1ccc(Nc2ccccc2)cc1OC
inactive: [1] 0 | [2] 0 | [3] 0 | [4] 0 | [5] 0 | [6] 0 | [7] 0 | [8] 0 | [9] 0 | [10] 0 | [11] 0 | [12] 0 | [13] 0 | [14] 0 | [15] 0

Nc1cc(-c2ccncc2)c[nH]c1=O [amrinone]
inactive: [1] 0 | [2] 0 | [3] 0 | [4] 0 | [5] 0 | [6] 0 | [7] 0 | [8] 0 | [9] 0 | [10] 0 | [11] 0 | [12] 0 | [13] 0 | [14] 0 | [15] 0

CCCNC(=O)NS(=O)(=O)c1ccc(Cl)cc1 [chlorpropamide]
inactive: [1] 0 | [2] 0 | [3] 0 | [4] 0 | [5] 0 | [6] 0 | [7] 0 | [8] 0 | [9] 0 | [10] 0 | [11] 0 | [12] 0 | [13] 0 | [14] 0 | [15] 0

CC1=Nc2ccc(Cl)cc2S(=O)(=O)N1 [diazoxide]
inactive: [1] 0 | [2] 0 | [3] 0 | [4] 0 | [5] 0 | [6] 0 | [7] 0 | [8] 0 | [9] 0 | [10] 0 | [11] 0 | [12] 0 | [13] 0 | [14] 0 | [15] 0

CC(=O)OCC[N+](C)(C)C [acetylcholine]
inactive: [1] 0 | [2] 0 | [3] 0 | [4] 0 | [5] 0 | [6] 0 | [7] 0 | [8] 0 | [9] 0 | [10] 0 | [11] 0 | [12] 0 | [13] 0 | [14] 0 | [15] 0

O=C(c1ccccc1)c1ccc2n1CCC2C(=O)O (stereo not given) [ketorolac]
inactive: [1] 0 | [2] 0 | [3] 0 | [4] 0 | [5] 0 | [6] 0 | [7] 0 | [8] 0 | [9] 0 | [10] 0 | [11] 0 | [12] 0 | [13] 0 | [14] 0 | [15] 0

COc1ccc(Cl)cc1C(=O)NCCc1ccc(S(=O)(=O)NC(=O)NC2CCCCC2)cc1 [glyburide]
inactive: [1] 0 | [2] 0 | [3] 0 | [4] 0 | [5] 0 | [6] 0 | [7] 0 | [8] 0 | [9] 0 | [10] 0 | [11] 0 | [12] 0 | [13] 0 | [14] 0 | [15] 0

CCCCCN(C)CCC(O)(P(=O)(O)O)P(=O)(O)O [ibandronate]
inactive: [1] 0 | [2] 0 | [3] 0 | [4] 0 | [5] 0 | [6] 0 | [7] 0 | [8] 0 | [9] 0 | [10] 0 | [11] 0 | [12] 0 | [13] 0 | [14] 0 | [15] 0
